Results: the supplement of paper PMC11417369
The full ranking holds about 25,000 sequences; the median of “ln(normalized median fluorescence intensity)” is about 9.7, and the highest 2% start at about 11. The entries come from a sample that favours the highest values as a whole.

What follows are sequences tested on PfAP2-HC AP2 domain (GST-tagged) (assay: gcPBM binding intensity (ln(normalized median fluorescence intensity)); higher = stronger DNA binding).
How it was run: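 Binding of GST-tagged P. falciparum DNA-binding domains, expressed in E. coli and used at about 25 μg on average, was carried out for 1 h in 1× PBS containing 1% milk, 0.2 mg/ml BSA, 0.5% salmon testes DNA and 0.03% Triton X-100. The target was an Agilent 4 × 180k array of primer-extended double-stranded 36-bp intergenic genomic probes plus negative controls, read with Alexa488 anti-GST antibody at 488 nm. Binding intensity is the highest Masliner-normalised natural-log median intensity across replicate spots of either probe orientation.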
For “AAAAAAAACGCACATACACACACACCCATATATATA [CACACA_site9118]”, the “gcPBM binding intensity (ln)” value was 10.4.
With “TATATAAATAGACACACACACACATATAAATAAATA [CACACA_site7855]” the “gcPBM binding intensity (ln)” value was 10.7.
With “TTTGTGTGTGCGTGTGCATGTTGTTTTTTTCTATAA [TGCATGCA_site17]” the “gcPBM binding intensity (ln)” value was 11.7.
For “TATACATACATACATACACACACACCGATATATATA [CACACA_site7896]”, the “gcPBM binding intensity (ln)” value was 10.2.
For “TCTTGATCTTATATATATCTACAATATTTTATACAT [TGCATGCA_negctrl_site569]”, the “gcPBM binding intensity (ln)” value was 10.2.
For “TCATTTTATTTTTTCACACACACATATATATATATA [CACACA_site3333]”, the “gcPBM binding intensity (ln)” value was 10.2.
With “AAAAAAAAAAAACACACACACACACTAATACATACA [CACACA_site8135]” the “gcPBM binding intensity (ln)” value was 10.6.
In the case of “TAAATAAATATATATTCACACACAAACATATATATA [CACACA_site9332]”, the “gcPBM binding intensity (ln)” value was 10.5.
For “TATATATATATAATATGTACATATATATATTCTTAA [XGTACX_site6154]”, the “gcPBM binding intensity (ln)” value was 9.49.
With “GGACAACAAACAAACACACACAAAAAAAAAATAAAA [CACACA_site3791]” the “gcPBM binding intensity (ln)” value was 11.
For “TTTTTTTCTTTATTAGCACACATAATATTATATATG [CACACA_site8841]”, the “gcPBM binding intensity (ln)” value was 9.79.
For “TTCCACATTTTACAGACACACACAATTTATATTACG [CACACA_site8572]”, the “gcPBM binding intensity (ln)” value was 10.1.
For “TAAATAAAAAGACACACACACATATTTATATTTATA [CACACA_site7135]”, the “gcPBM binding intensity (ln)” value was 10.4.
“ATGTTTTATATTTTTTTTTTGTTTGCTTGTTTCCTC [CACACA_negctrl_site870]” was tested, and the “gcPBM binding intensity (ln)” value was 9.57.
“GTTACACAAACAAACACACACACACGCACGCACAAA [CACACA_site7191]” was tested, and the “gcPBM binding intensity (ln)” value was 11.3.
In the case of “AAAACATACATATATACACACATATATATATATATA [CACACA_site1852]”, the “gcPBM binding intensity (ln)” value was 10.3.
In the case of “AAAAAAAAAATATCATGTACAAATATAATAAAATTT [XGTACX_site3896]”, the “gcPBM binding intensity (ln)” value was 9.79.
For “TATACGCAGAAACACACACACAAAAAAAAAAAAAAA [CACACA_site427]”, the “gcPBM binding intensity (ln)” value was 10.5.
In the case of “CATTTGCACACGCACACACACATAAAAAGAAAAATA [CACACA_site6297]”, the “gcPBM binding intensity (ln)” value was 11.1.
With “ACCTAAAAGGTATAATATATAAATAAAAAAAAAAAT [CACACA_negctrl_site134]” the “gcPBM binding intensity (ln)” value was 9.72.
“ATGTAACACATATTTGGTACAGATAGATAAAAGTAT [XGTACX_site8291]” was tested, and the “gcPBM binding intensity (ln)” value was 9.87.
“ATAAAGAAACATATATGTACTTATATATATATATAT [XGTACX_site5625]” was tested, and the “gcPBM binding intensity (ln)” value was 9.69.
With “TATATATATTTATACACACACATATATTTATATATT [CACACA_site484]” the “gcPBM binding intensity (ln)” value was 9.97.
“AATAGTACAAAAAAAAAAAAAAAAAAAAAAAAAAAA [CACACA_negctrl_site1376]” was tested, and the “gcPBM binding intensity (ln)” value was 8.9.
With “AAAAAAAAAAAACACACACACACATTCAATATAAAA [CACACA_site40]” the “gcPBM binding intensity (ln)” value was 10.4.
“TTGGGGTATCTTCCTATGCACACTTGTTATGTACTA [CACACA_site831]” was tested, and the “gcPBM binding intensity (ln)” value was 9.85.
In the case of “ATTTTAATATAAAATACACACTACTATTATAAATAT [CACACA_site4917]”, the “gcPBM binding intensity (ln)” value was 9.64.
In the case of “TATAGATGTATGTACATACACACATATATAAATAAA [CACACA_site1789]”, the “gcPBM binding intensity (ln)” value was 10.
With “TCCCAATTTATTATGTGTACTTATTATATACATATA [XGTACX_site4033]” the “gcPBM binding intensity (ln)” value was 9.72.
With “ATATTAAGTTTTATTACACACTCTCAATTTTTATTT [CACACA_site4206]” the “gcPBM binding intensity (ln)” value was 9.87.
With “ATAATATTATGAACCTGTACATAATTTTTCTTTTCT [XGTACX_site3377]” the “gcPBM binding intensity (ln)” value was 9.62.
For “TAAATACAGAAACACACACACAAATATATACATACA [CACACA_site2880]”, the “gcPBM binding intensity (ln)” value was 10.5.
For “AATGAACTCACGAGCACACACACACCGATATATATA [CACACA_site4710]”, the “gcPBM binding intensity (ln)” value was 11.
“TAAATAAATTTATACACACACACACGGATATAAATA [CACACA_site6532]” was tested, and the “gcPBM binding intensity (ln)” value was 10.6.
For “ATAATTAACAAATACACACACACACGCCCACAAAAA [CACACA_site6389]”, the “gcPBM binding intensity (ln)” value was 11.6.
In the case of “CATACACAGAAACACACACACATATATACATATATA [CACACA_site1094]”, the “gcPBM binding intensity (ln)” value was 10.4.
With ATATATATTATCATTGTGCACTTATTTATATACCTT the “gcPBM binding intensity (ln)” value was 10.
For “GTCATATATAATTGTTGTACATTTTTATAATTATGT [XGTACX_site8091]”, the “gcPBM binding intensity (ln)” value was 9.83.
“AAAAAATTATATAAATGTACATTTTGGCTAGACATG [XGTACX_site5977]” was tested, and the “gcPBM binding intensity (ln)” value was 9.71.
With “TCTCATAGGAAACACACACACACACCCACATATATA [CACACA_site1738]” the “gcPBM binding intensity (ln)” value was 11.
With “ATTGCATTTGTAGATAATACAATATGGATTGTTATA [CACACA_negctrl_site1749]” the “gcPBM binding intensity (ln)” value was 9.44.
In the case of “AAAAATAAAGGGTGTGCACACAAAAATATATATATA [CACACA_site1727]”, the “gcPBM binding intensity (ln)” value was 11.
For “TATATATGTATCAAGTGTACAGTTTTAAAAAAAAAA [XGTACX_site6011]”, the “gcPBM binding intensity (ln)” value was 9.67.
With “AAAAAAAACAGACACACACACATAAATATAAATAAA [CACACA_site6214]” the “gcPBM binding intensity (ln)” value was 10.5.
In the case of “AACAGACAAAGACACACACACATACATACATACATA [CACACA_site6351]”, the “gcPBM binding intensity (ln)” value was 10.4.
In the case of “TTTTACCTAAATATCACACATATTTAAATATATATA [CACACA_site5597]”, the “gcPBM binding intensity (ln)” value was 9.57.
In the case of “CACGCGAACATACATACACACACATATATATATATG [CACACA_site7951]”, the “gcPBM binding intensity (ln)” value was 10.1.
